Here are results for 60 compounds from PubChem BioAssay AID431 (Sanford-Burnham Center for Chemical Genomics, 2006).

In all, about 63,000 compounds went through this assay and about 1,100 (1.7%) were called active.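 The calls were made as follows: active = compounds whose percent cytotoxicity in the single-dose primary screen, scaled between solvent and toxic-drug controls, exceeds 50; inactive = the rest.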 Only a selection was taken, and actives are over-represented in it overall. Measured potencies and affinities stand elsewhere.

A short description of this test: viability loss of HPDE-C7K cells – cell-based, fluorescence, HTS, primary screen (AID 431).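 Also: 0% = DMSO solvent wells and 100% = doxorubicin-treated wells.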 As to conditions: HPDE-C7K KRASV12 cells, Alamar Blue viability, 48 h; at 10 µM; hits give high values. Background: Alamar Blue is a resazurin reagent that responds to reducing activity.
For `Cc1ccc(NC(=O)c2cc(NC(=O)c3ccco3)ccc2N2CCCCC2)cc1`, the cytotoxicity was 19.3% (inactive).

On to `Oc1ccccc1-c1nc(NCC2CCCO2)c2ccccc2n1` (stereo not given), for which the cytotoxicity was 50.1% (active). In the case of `O=S(=O)(/C=C/c1ccccc1)n1cnc2ccccc21`, the cytotoxicity was 40.1% (inactive). The figure for `Cc1cccn2c(=O)c3cc(C(=O)N4CCN(C(=O)c5ccco5)CC4)n(C)c3nc12` is -8.8% (inactive). The figure for `O=C(Cn1cc2c(n1)CCCC2)Nc1ccccc1Cl` is -7.1% (inactive). For `CCOC(=O)C1=C(C)C(c2ccc(OC)cc2OC)NC(=O)N1` (stereo not given), the cytotoxicity was -21.1% (inactive). Then `COc1cccc(C2/C(=C(\O)c3ccc(OC)c(OC)c3)C(=O)C(=O)N2c2cc(C)on2)c1` (stereo not given), with 19.3% (inactive); and `COc1ccc(CC(=O)N2CCN(C(=O)Cc3ccc(OC)cc3)CC2)cc1`, with -6.3% (inactive); and `COc1ccc(OC)c(C2CC(=O)c3c([nH]c(C(=O)OCC4CCCO4)c3C)C2)c1` (stereo not given), with 7.8% (inactive). `CCOC(=O)c1ccccc1NC(=O)C1COc2ccccc2O1` (stereo not given): the cytotoxicity was -10.4% (inactive).

With `CCOc1ccccc1CN(Cc1ccco1)S(=O)(=O)c1ccc(-n2cnnn2)c(OC)c1`, the cytotoxicity was 53.2% (active). The figure for `CC(C)(C)SCCNC(=O)COc1ccc(Cl)cc1` is 7.6% (inactive). Consider `CCOC(=O)C1CCN(S(=O)(=O)c2ccc3c(c2)CCCN3C(C)=O)CC1`, for which the cytotoxicity was -5.4% (inactive).

As to `O=C1C(C=Nc2ccccc2O)=C(O)c2ccccc21`, the cytotoxicity is 13.8% (inactive). Consider `CCCn1c(SCC(=O)c2cc(OC)ccc2OC)nc2c1c(=O)n(C)c(=O)n2C`, for which the cytotoxicity was 8.2% (inactive).

Take `Cc1cc(C(=O)Nc2sc(C)c(C)c2C#N)no1`: the cytotoxicity was -0.7% (inactive). The figure for `Cc1cc(C)c2nc(-c3ccccn3)cc(C(=O)Nc3cc(C)on3)c2c1` is 8.1% (inactive); for `COC(=O)c1ccccc1NC(=O)CSc1nc(-c2ccco2)cc(C(F)(F)F)n1` it is 51.7% (active); for `CCOc1cc(CNc2ncnc3nc[nH]c23)ccc1OC` it is 6.5% (inactive). The figure for `NC(=O)C1CCCN(Cc2ccc(Cl)cc2)C1` (stereo not given) is -10.3% (inactive). Then `COc1ccccc1Nc1nc(-c2cccs2)cs1`, with 18.3% (inactive). Consider `CCOC(=O)c1c(NC(C)=O)no[n+]1[O-]`, for which the cytotoxicity is -10.4% (inactive).

In the case of `COc1cc(NC(=O)c2ccco2)c(OC)cc1NC(=O)c1cc(OC)c(OC)c(OC)c1`, the cytotoxicity was 50.8% (active). The figure for `c1ccc(-c2cc(-c3nn4c(-c5ccco5)nnc4s3)c3ccccc3n2)cc1` is 51.3% (active); for `CCn1c(SCC(=O)NCCc2ccc(F)cc2)nnc1-c1cccs1` it is 4.9% (inactive). The figure for `COc1ccc(CCNc2c(C)c(C)nc3ncnn23)cc1` is 33.4% (inactive). Then `COc1ccc(OC)c(-c2cc(C(=O)N3CCCc4ccccc43)no2)c1`, with -6.9% (inactive).

With `COc1cc(NC(=O)Nc2ccccc2)c(OC)cc1NC(=O)CN1CCCCC1`, the cytotoxicity is -3.3% (inactive). The figure for `Cc1ccc(NC(=O)CN2C(=O)COc3ccc(C)cc32)nc1` is 5.6% (inactive). The figure for `CCN(CC(=O)NCc1cccs1)S(=O)(=O)c1cccc(C(C)=O)c1` is -12.5% (inactive); for `COC(=O)c1ccccc1NC(=O)CSc1nnnn1C1CCCCC1` it is 0.6% (inactive); for `CCOC(=O)c1ccc(NC(=O)c2nn(CC)cc2Br)cc1` it is 0.8% (inactive). Then `CCOC(=O)N1CCN(Cc2nc3c(c(=O)[nH]c(=O)n3C)n2CCCc2ccccc2)CC1`, with -0.5% (inactive).

In the case of `O=C(Nc1cnn(Cc2ccccc2)c1)c1cc2nc(-c3ccco3)cc(C(F)(F)F)n2n1`, the cytotoxicity is 24.8% (inactive).

Turning to `COc1ccc(NC(=O)CS(=O)CC(=O)NCc2cccc(C(F)(F)F)c2)cc1` (stereo not given), the cytotoxicity is 1% (inactive). The figure for `Cc1oc2cc(O)cc(C)c2c(=O)c1-c1cnn(-c2ccccc2)c1` is 61.3% (active); for `CCCCN(CC)S(=O)(=O)c1ccc(C(=O)Nc2nnc(-c3ccccc3Cl)o2)cc1` it is 58.3% (active). The figure for `CCOc1ccc(NC(=O)CSc2nnc(C)n2CCCOC)cc1` is -3.5% (inactive); for `CCN(CC)c1ccc(NC(=O)c2ccco2)c(C)c1` it is 10.7% (inactive); for `CCOC(=O)N1CCN(C(=O)C2COc3ccccc3O2)CC1` (stereo not given) it is 11.8% (inactive). Then `CSc1ccc(S(=O)(=O)Nc2ccc3c(c2)OCCO3)cc1`, with 9.5% (inactive). In the case of `Cn1c2c(c(=O)n(C)c1=O)CN(Cc1ccc3c(c1)OCO3)CN2`, the cytotoxicity was 4.8% (inactive). The figure for `CCN(CC)C(=O)CSC1=C(C#N)C(c2ccco2)C(C(=O)OCCOC)=C(C)N1` (stereo not given) is -15.8% (inactive); for `CC1CCCCN1S(=O)(=O)c1ccc(NC(=O)c2cccs2)cc1` (stereo not given) it is 57.2% (active). Consider `CCCCNS(=O)(=O)c1ccc2nc(SCC(=O)c3ccc(C#N)cc3)[nH]c2c1`, for which the cytotoxicity is 10.9% (inactive). Then `CC1(C)Cc2c(C#N)c(N3CCN(C(=O)c4ccco4)CC3)nc(-c3ccco3)c2CS1`, with 44.2% (inactive). The figure for `O=S(=O)(Nc1ccc2c(c1)OCCO2)c1ccc2oc3ccccc3c2c1` is 73% (active); for `Cc1ccc(C(=O)N(CC(=O)NC2CCCC2)Cc2cccs2)s1` it is 5.4% (inactive).

Consider `O=C(Nc1ccc2snnc2c1)N1CCN(c2ccccc2)CC1`, for which the cytotoxicity was -17.1% (inactive). Then `Cc1ccc2nc(-c3cccc(NC(=O)c4ccco4)c3)[nH]c2c1`, with 65.5% (active). Then `O=C1c2ccccc2-c2nccnc21`, with -3.8% (inactive).

Consider `O=C(NCCCN1CCN(c2ccccc2F)CC1)C1CCC(=O)N1C1CCCC1` (stereo not given), for which the cytotoxicity was -6.6% (inactive). Then `O=C(c1ccc(COc2ccccc2Cl)o1)N1CCN(c2ccccc2)CC1`, with 24% (inactive); and `CCOC(=O)C1=C(C)Nc2nnnn2C1c1cccc(OC)c1OC` (stereo not given), with -16.1% (inactive); and `Cn1c(=O)c2c(nc(SCC(=O)O)n2Cc2cccc(C(F)(F)F)c2)n(C)c1=O`, with -7.6% (inactive). The figure for `CCCC(c1nnnn1C(C)(C)CC)N(Cc1ccco1)Cc1cc2ccc(OC)cc2[nH]c1=O` (stereo not given) is 55.7% (active); for `O=S(=O)(O)c1nc2ccccc2n1CCOc1ccccc1` it is 5.6% (inactive); for `COc1cc2c(=O)n(Cc3ccco3)c(=O)n(CC(=O)c3ccc(Br)cc3)c2cc1OC` it is 80.3% (active). Then `COc1cc2c(=O)n(Cc3ccccc3)c(=O)n(CC(=O)C(C)(C)C)c2cc1OC`, with -1.3% (inactive); and `Cc1ccc(C(=O)Nc2nc3ccccc3n2CCN2CCCC2)cc1`, with -3.5% (inactive).
